In the supplement of paper PMC11732987, “Enantioselective OTUD7B fragment discovery through chemoproteomics screening and high-throughput optimisation” (Communications Chemistry, 2025):

Columns and labels:
Assay in all cases: log2 ratio of Biotin-Ahx-Ub-VS probe labelling (fragment/DMSO); higher = less target engagement (more negative = stronger competition), active = hit call of the paper (q ≤ 0.05, log2 ratio ≤ -1)
Settings in all cases: compound concentration: 200 uM; treatment time: 3 h
USP19 = target: T1, USP19 (UniProt O94966)
T1 sequence (whole entry): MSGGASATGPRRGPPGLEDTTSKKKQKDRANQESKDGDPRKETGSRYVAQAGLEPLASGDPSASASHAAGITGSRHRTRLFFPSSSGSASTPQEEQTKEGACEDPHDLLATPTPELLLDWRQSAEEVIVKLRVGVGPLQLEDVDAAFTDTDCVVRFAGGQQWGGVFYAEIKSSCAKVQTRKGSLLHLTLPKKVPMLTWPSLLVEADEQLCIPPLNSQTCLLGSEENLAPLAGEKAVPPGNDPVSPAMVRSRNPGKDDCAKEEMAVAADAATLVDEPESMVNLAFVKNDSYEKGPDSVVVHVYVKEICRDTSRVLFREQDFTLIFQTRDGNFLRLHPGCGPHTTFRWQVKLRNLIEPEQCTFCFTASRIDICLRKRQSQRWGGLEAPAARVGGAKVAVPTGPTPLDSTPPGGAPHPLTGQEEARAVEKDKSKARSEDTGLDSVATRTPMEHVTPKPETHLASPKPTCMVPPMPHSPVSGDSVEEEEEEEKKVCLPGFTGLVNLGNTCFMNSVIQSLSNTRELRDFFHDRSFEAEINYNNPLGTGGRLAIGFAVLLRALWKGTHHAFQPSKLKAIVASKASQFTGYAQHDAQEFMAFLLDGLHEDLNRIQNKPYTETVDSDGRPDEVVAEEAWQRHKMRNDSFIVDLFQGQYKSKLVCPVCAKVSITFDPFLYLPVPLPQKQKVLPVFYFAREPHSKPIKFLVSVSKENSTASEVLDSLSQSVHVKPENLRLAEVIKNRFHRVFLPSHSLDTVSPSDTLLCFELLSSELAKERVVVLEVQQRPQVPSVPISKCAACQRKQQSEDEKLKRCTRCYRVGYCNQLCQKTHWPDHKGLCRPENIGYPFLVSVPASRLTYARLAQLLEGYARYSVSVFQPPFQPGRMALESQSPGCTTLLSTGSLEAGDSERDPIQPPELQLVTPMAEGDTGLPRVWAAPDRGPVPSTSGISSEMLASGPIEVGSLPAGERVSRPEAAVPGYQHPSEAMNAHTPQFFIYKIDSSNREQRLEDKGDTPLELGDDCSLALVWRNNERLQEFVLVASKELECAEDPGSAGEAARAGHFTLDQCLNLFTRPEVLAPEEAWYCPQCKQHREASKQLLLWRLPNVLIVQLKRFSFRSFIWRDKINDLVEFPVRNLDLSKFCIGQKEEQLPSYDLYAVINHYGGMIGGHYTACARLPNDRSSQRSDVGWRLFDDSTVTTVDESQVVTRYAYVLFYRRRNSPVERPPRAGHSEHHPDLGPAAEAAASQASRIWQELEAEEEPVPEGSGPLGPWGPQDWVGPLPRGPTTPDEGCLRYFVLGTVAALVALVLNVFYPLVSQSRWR
Procedure, shortened: (§1)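 Fragment (200 µM) or vehicle was incubated for 3 h with triplicate HEK293T lysate samples of 495 µg, which were then treated with Biotin-Ahx-Ub-VS at 0.5 µM final for 1 h. Labelled DUBs were enriched on NeutrAvidin, digested with LysC and trypsin, and analysed by diaPASEF LC-MS/MS. Values are average log2 fragment/vehicle ratios from an unpaired t-test on global-median-normalised Spectronaut label-free quantities, using proteins with ≥2 unique peptides.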

USP24 = USP24 (UniProt Q9UPU5)
Procedure, shortened: as §1

USP25 = target: T2, USP25 (UniProt Q9UHP3)
T2 sequence (whole entry): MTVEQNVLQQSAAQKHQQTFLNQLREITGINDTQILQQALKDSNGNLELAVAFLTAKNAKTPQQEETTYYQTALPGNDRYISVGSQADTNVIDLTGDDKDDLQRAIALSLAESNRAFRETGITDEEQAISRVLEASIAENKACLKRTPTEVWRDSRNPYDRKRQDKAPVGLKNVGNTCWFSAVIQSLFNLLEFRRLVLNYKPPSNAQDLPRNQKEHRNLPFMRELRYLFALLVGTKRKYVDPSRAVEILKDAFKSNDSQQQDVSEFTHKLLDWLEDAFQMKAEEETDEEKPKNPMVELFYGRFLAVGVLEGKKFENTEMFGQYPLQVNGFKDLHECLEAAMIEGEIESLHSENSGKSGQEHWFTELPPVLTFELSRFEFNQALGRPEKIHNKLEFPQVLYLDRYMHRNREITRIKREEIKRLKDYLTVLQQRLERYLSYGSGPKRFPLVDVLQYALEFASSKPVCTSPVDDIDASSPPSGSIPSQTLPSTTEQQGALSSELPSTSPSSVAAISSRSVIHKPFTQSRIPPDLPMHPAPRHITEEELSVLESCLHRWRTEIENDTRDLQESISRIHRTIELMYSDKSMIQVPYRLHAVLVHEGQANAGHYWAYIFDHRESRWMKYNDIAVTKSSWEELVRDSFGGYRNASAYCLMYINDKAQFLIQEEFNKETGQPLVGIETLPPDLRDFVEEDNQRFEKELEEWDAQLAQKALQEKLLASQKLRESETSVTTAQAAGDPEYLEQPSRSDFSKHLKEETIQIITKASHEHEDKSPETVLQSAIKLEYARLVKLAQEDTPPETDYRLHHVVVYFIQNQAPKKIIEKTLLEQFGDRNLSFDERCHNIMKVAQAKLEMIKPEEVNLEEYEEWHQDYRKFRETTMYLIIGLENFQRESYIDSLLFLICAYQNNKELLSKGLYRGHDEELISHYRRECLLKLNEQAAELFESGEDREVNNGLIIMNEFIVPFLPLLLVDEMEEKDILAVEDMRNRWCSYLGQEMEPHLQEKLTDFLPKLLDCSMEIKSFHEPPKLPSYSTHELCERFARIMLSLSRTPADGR
Procedure, shortened: as §1

USP28 = target: T3, USP28 (UniProt Q96RU2)
T3 sequence (whole entry): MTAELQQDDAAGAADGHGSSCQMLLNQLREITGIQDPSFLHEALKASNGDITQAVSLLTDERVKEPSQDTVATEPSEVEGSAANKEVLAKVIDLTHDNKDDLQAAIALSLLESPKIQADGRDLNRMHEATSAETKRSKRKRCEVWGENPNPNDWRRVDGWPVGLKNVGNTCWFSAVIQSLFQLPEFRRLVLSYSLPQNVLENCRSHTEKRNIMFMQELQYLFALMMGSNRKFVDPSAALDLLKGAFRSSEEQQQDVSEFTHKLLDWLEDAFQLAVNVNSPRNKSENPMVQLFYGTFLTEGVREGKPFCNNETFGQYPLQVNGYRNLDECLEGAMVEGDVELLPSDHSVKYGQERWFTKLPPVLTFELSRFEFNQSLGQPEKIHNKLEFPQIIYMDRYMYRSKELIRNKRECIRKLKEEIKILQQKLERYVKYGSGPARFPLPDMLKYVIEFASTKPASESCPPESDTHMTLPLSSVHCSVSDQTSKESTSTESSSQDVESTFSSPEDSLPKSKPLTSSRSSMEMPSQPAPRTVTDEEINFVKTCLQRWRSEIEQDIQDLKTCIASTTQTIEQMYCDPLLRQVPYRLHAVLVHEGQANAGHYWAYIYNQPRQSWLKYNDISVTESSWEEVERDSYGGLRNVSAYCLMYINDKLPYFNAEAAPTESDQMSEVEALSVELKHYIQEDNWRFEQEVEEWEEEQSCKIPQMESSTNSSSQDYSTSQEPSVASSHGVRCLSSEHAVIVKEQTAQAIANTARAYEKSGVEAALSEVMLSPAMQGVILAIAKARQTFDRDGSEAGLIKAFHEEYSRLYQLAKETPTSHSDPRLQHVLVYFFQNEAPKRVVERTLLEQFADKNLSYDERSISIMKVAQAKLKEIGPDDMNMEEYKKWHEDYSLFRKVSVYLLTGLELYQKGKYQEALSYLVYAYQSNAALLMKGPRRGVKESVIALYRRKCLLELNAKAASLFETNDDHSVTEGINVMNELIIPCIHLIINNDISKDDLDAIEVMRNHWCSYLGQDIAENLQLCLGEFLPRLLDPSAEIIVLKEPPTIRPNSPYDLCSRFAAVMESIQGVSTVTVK
Procedure, shortened: as §1

Measured: log2 ratio of Biotin-Ahx-Ub-VS probe labelling

Sequence of USP24 (Q9UPU5 whole entry): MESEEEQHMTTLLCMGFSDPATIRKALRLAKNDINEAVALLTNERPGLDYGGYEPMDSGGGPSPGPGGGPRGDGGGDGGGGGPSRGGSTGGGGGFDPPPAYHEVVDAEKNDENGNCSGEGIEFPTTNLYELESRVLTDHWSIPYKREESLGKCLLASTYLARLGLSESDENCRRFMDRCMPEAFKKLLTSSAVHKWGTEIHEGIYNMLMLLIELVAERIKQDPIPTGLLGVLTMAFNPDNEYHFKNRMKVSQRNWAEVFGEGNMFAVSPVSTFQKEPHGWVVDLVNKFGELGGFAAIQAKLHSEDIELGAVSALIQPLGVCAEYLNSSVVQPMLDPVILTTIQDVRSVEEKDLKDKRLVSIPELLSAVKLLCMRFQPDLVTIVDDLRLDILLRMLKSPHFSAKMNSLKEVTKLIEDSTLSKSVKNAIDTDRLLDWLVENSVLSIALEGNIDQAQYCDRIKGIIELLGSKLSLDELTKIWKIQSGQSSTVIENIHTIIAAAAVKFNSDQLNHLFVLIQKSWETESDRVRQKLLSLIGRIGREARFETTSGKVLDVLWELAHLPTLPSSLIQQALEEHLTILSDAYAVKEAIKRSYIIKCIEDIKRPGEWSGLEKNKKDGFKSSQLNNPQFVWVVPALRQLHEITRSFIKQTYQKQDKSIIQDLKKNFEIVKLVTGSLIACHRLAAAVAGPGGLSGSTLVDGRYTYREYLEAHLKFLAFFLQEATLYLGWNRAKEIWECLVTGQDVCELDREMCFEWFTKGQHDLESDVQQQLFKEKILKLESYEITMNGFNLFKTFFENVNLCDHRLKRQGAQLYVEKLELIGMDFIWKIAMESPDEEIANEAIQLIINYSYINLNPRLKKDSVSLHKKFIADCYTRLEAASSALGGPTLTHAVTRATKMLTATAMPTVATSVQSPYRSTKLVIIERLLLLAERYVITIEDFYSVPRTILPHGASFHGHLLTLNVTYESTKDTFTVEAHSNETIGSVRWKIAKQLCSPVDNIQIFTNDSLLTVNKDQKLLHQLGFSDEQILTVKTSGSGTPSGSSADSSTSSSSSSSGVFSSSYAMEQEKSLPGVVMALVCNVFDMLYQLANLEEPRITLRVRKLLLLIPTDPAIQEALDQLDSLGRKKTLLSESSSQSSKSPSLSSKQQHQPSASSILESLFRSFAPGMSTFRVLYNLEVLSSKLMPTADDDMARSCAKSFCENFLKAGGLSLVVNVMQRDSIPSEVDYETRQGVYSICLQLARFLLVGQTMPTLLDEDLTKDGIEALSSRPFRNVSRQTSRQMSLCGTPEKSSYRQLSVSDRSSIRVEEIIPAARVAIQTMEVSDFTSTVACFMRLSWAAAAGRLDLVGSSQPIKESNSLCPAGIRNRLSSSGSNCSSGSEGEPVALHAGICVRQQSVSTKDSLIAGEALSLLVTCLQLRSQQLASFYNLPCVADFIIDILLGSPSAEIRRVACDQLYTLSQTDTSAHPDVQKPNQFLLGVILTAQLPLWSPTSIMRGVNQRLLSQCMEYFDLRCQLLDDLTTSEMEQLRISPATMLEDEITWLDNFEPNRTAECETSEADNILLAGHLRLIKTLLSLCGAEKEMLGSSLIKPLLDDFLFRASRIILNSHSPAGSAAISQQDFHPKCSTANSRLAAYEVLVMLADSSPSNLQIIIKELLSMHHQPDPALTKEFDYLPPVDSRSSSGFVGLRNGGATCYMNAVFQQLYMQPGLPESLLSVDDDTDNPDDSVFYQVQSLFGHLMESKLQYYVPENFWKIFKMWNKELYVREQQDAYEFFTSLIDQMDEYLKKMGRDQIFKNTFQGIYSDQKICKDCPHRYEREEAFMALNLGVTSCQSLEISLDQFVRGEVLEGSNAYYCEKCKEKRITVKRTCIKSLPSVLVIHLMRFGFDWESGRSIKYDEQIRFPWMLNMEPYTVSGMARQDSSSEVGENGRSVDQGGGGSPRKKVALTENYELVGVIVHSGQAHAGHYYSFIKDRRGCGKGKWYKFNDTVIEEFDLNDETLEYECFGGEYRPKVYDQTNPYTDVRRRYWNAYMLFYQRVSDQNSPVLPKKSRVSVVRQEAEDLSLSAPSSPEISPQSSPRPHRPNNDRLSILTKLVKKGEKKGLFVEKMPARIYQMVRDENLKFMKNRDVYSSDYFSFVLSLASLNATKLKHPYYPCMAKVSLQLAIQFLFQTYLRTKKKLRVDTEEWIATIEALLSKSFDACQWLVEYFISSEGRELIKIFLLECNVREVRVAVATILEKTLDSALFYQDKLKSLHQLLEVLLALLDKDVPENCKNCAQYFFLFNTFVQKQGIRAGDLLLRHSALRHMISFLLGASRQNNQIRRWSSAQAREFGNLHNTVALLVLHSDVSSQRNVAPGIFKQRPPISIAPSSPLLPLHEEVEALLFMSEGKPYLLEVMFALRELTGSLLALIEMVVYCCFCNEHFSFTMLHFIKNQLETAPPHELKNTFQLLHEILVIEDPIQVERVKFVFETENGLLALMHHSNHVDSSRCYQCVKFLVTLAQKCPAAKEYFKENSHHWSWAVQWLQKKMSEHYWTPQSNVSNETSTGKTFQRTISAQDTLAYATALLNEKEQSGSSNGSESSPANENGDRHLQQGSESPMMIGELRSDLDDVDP

O=C(CCl)NCc1noc(C2CC2)n1
inactive: USP19 0.0297 | USP24 -0.225 | USP25 -0.329 | USP28 -0.393
